The text below walks through data of PubChem BioAssay (Tox21).

Structures are written as SMILES. Results filed as inconclusive are left out. Calls of active or inactive are those of the source. The call rests on the fitted dose curve; in most records, active means well fitted cell-killing curve with a large enough effect in the repeat runs; inconclusive means weak or mixed curves, or effect the other way; inactive means no such curve, though single readings can be large or run the other way.
On the % scale 0 is the no-effect control and ±100 the full control effect.

A short description of the assay: qHTS assay to identify small molecule antagonists of the retinoid-related orphan receptor gamma (ROR-gamma) signaling pathway - cell viability counter screen (AID 1159520). Further: nearly all actives have a fitted effect of over 50% in size. Particulars: Tet-on RORgamma CHO cells viability, ATP luminescence, 16 h; series mostly up to 92.4 µM; activity, negative = cytotoxicity: at the top concentration. The method in brief:
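Tet-on ROR gamma CHO cells were given compounds for 2 hr, then doxycycline hyclate at 1 uM final, and incubated 16 hr at 37 C. Viability was measured as ATP content by CellTiter-Glo luminescence.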
Take `C=CCN1CCc2nc(N)sc2CC1`: the “activity, negative = cytotoxicity” value is 8.56% [at 42.5 µM] (inactive).
The same measure for `O=C(O)Cc1c(Cl)ccc(Cl)c1Cl`: -12.2% (inactive).
For the molecule `CCCCCCCCCCCCCC(=O)OCC`, the “activity, negative = cytotoxicity” value was 8.39% (inactive).
In the case of `CC(=O)OCC(=O)[C@@]1(O)CC[C@H]2[C@@H]3CCC4=CC(=O)C=C[C@]4(C)[C@H]3[C@@H](O)C[C@@]21C`, the “activity, negative = cytotoxicity” value was 8.87% [at 42.5 µM] (inactive).
In the case of `Cc1cc(N)no1`, the “activity, negative = cytotoxicity” value was 2.26% (inactive).
On to `O=c1c(O)c(O)c1=O`, for which the “activity, negative = cytotoxicity” value is -3.92% (inactive).
On to `CC/C=C/CCCCCCCCCCOC(C)=O`, for which the “activity, negative = cytotoxicity” value is 1.8% (inactive).
For `N=C(N)N`, the “activity, negative = cytotoxicity” value is 1.84% [at 42.5 µM] (inactive).
For the molecule `CC(=O)Oc1ccc(C(C)=O)cc1`, the “activity, negative = cytotoxicity” value is 2.67% (inactive).
On to `CC(=O)c1c(C)cc(C(C)(C)C)cc1C`, for which the “activity, negative = cytotoxicity” value was -18.9% (inactive).
With `CN(C)CCc1c[nH]c2ccc(C[C@H]3COC(=O)N3)cc12`, the “activity, negative = cytotoxicity” value is -1.44% [at 42.5 µM] (inactive).
With `O=C(O)/C=C(\CC(=O)O)C(=O)O`, the “activity, negative = cytotoxicity” value was 2.81% [at 42.5 µM] (inactive).
The same measure for `CC(C)(O)c1ccc(C(C)(C)O)cc1`: -1.58% (inactive); for `Nc1cc(S(=O)(=O)O)ccc1O`: -1.07% (inactive).
For the molecule `CC(=O)Nc1ccc(S(=O)(=O)Nc2cc(C)on2)cc1`, the “activity, negative = cytotoxicity” value was -0.215% [at 42.5 µM] (inactive).
The same measure for `CC(O)CCCCn1c(=O)c2c(ncn2C)n(C)c1=O` (stereo not drawn): 4.45% [at 42.5 µM] (inactive).
For `CCC(C)c1nccnc1OC` (stereo not drawn), the “activity, negative = cytotoxicity” value was 11.3% (inactive).
`CN(C)c1cc(NC(=O)CNC(C)(C)C)c(O)c2c1C[C@H]1C[C@H]3[C@H](N(C)C)C(=O)C(C(N)=O)=C(O)[C@@]3(O)C(=O)C1=C2O`: the “activity, negative = cytotoxicity” value is -4.12% [at 42.5 µM] (inactive).
The same measure for `CC1(C)CC(N)CC(C)(C)N1`: 1.14% (inactive).
In the case of `C/C=C(\C)C(=O)OC/C=C(\C)CCC=C(C)C`, the “activity, negative = cytotoxicity” value is 3.42% (inactive).
With `COC(=O)c1cc(Cl)c(NC(C)=O)cc1OC`, the “activity, negative = cytotoxicity” value is 0.0706% [at 42.5 µM] (inactive).
For `O=C(c1ccccc1)c1cccc(O)c1`, the “activity, negative = cytotoxicity” value was -0.996% (inactive).
Take `C=C(C)C(=O)OCCCC`: the “activity, negative = cytotoxicity” value was -0.0261% (inactive).
With `CN(C)CCc1c[nH]c2ccc(CS(=O)(=O)N3CCCC3)cc12`, the “activity, negative = cytotoxicity” value was 0.326% [at 42.5 µM] (inactive).
For `Cc1ccc(O)c([N+](=O)[O-])c1`, the “activity, negative = cytotoxicity” value was -4.74% (inactive).
Take `C[C@]12C=CC(=O)C=C1[C@@H](F)C[C@@H]1[C@@H]2[C@@H](O)C[C@@]2(C)[C@H]1CC[C@]2(O)C(=O)CO`: the “activity, negative = cytotoxicity” value is 4.95% [at 42.5 µM] (inactive).
As to `Cc1ccccc1OCC(=O)O`, the “activity, negative = cytotoxicity” value was 6.22% (inactive).
As for `Cc1ccc(N)nc1`, the “activity, negative = cytotoxicity” value is 1.46% (inactive).
As to `Cc1cc(C)c(C)c(C)c1`, the “activity, negative = cytotoxicity” value was 0.64% (inactive).
With `CCCC(=O)OC`, the “activity, negative = cytotoxicity” value is 5.91% (inactive).
With `O=S(=O)(O)c1ccc(Cl)cc1`, the “activity, negative = cytotoxicity” value is 5.09% (inactive).
The same measure for `CN(C)c1ccncc1`: -1.35% (inactive).
Consider `CC(O)C(CO)C(C)O` (stereo not drawn), for which the “activity, negative = cytotoxicity” value was 2.45% (inactive).
For `CC1(C)S[C@@H]2[C@H](NC(=O)Cc3ccccc3)C(=O)N2[C@H]1C(=O)O` (tested in a mixture with another compound), the “activity, negative = cytotoxicity” value is -0.533% [at 42.5 µM] (inactive).
On to `CN1CCN(C(=O)C2CCCCC2)CC1`, for which the “activity, negative = cytotoxicity” value is 0.742% [at 42.5 µM] (inactive).
`C=CCCCCCCCCCCCCCC`: the activity, negative = cytotoxicity was 0.624% [at 19 µM] (inactive).
On to `CC(C)(C)C(=O)CCc1ccc(Cl)cc1`, for which the “activity, negative = cytotoxicity” value was 1.45% (inactive).
`CCCc1ncc(C(=O)O)s1`: the “activity, negative = cytotoxicity” value was 5.39% [at 42.5 µM] (inactive).
